Experimental data reported in PubChem BioAssay (NCATS).
Records with an inconclusive call do not appear. Activity calls are given as the source filed them. Calls come from the whole dose curve; as a rule, active = well fitted curve in the direction sought with a large enough effect; inconclusive = small, poorly fitted or top-dose-only effect, or another doubt; inactive = no such curve, though single readings can be large; an effect the other way counts as inactive or inconclusive.

Assays:
[1] = qHTS of pediatric cancer cell lines to identify multiple opportunities for drug repurposing: Primary screen for DAOY cells (AID 1347090); note: nearly all actives have a fitted effect of over 55% in size; note: potency is the fitted concentration of half-maximal effect
Method in brief: (§1)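 Eight- or eleven-point concentration series, 48 h treatment at 37 degrees C in growth media; readout CellTiter-Glo luminescence. Potency and efficacy were taken from the concentration-response curves.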

[2] = qHTS of pediatric cancer cell lines to identify multiple opportunities for drug repurposing: Primary screen for SJ-GBM2 cells (AID 1347091); note: potency is the fitted concentration of half-maximal effect
Method in brief: as §1

[3] = qHTS of pediatric cancer cell lines to identify multiple opportunities for drug repurposing: Primary screen for A673 cells (AID 1347092); note: nearly all actives have a fitted effect of over 45% in size; note: potency is the fitted concentration of half-maximal effect
Method in brief: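 A673 cells (500-1,000 cells/well in growth media) were pre-incubated 5 h at 37 degrees C, then exposed to compounds for 48 h. Viability was read as CellTiter-Glo luminescence; concentration-response curves came directly from the primary screen.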

[4] = qHTS of pediatric cancer cell lines to identify multiple opportunities for drug repurposing: Primary screen for NB-EBc1 cells (AID 1347095); note: potency is the fitted concentration of half-maximal effect
Method in brief: (§2)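 Viability was measured as metabolically active cells after 48 hours of treatment, read by CellTiter-Glo luminescence. Compounds were tested at multiple final concentrations, giving concentration-response curves.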

[5] = qHTS of pediatric cancer cell lines to identify multiple opportunities for drug repurposing: Primary screen for U-2 OS cells (AID 1347096); note: nearly all actives have a fitted effect of over 50% in size; note: potency is the fitted concentration of half-maximal effect
Method in brief: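 Cells (500-1,000/well) in growth media were settled 5 h at 37 degrees C, then given compounds for 48 h. Viability was read as CellTiter-Glo luminescence. Primary runs used MIPE at 11 points (0.78 nM-46 µM) and NPC at 8 points (0.59 nM-46 µM); follow-ups used 11 points.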

[6] = qHTS of pediatric cancer cell lines to identify multiple opportunities for drug repurposing: Primary screen for SK-N-SH cells (AID 1347098); note: nearly all actives have a fitted effect of over 65% in size; note: potency is the fitted concentration of half-maximal effect
Method in brief: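 Cells (500-1,000/well) rested 5 h, then received compounds for 48 h; metabolically active cells were measured by CellTiter-Glo luminescence. Final concentrations spanned up to 46 µM (MIPE, 11-point) or 0.59 nM-46 µM (NPC, 8-point) in primary screens, 11-point in follow-ups.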

[7] = qHTS of pediatric cancer cell lines to identify multiple opportunities for drug repurposing: Primary screen for TC32 cells (AID 1347089); note: nearly all actives have a fitted effect of over 60% in size
Method in brief: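 Luminescent CellTiter-Glo read-out of metabolically active TC32 cells after 48 h compound exposure. Primary: MIPE 11-point, 0.78 nM–46 µM; NPC 8-point, 0.59 nM–46 µM. Confirmatory: 11-point dilutions.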

[8] = qHTS of pediatric cancer cell lines to identify multiple opportunities for drug repurposing: Primary screen for SK-N-MC cells (AID 1347093); note: potency is the fitted concentration of half-maximal effect
Method in brief: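 Metabolically active cells were quantified by ATP-dependent luminescence (CellTiter-Glo, 15 min at room temperature) following 48 h treatment. Cells had been plated at 500-1,000 per well and settled for 5 h beforehand.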

[9] = qHTS of pediatric cancer cell lines to identify multiple opportunities for drug repurposing: Primary screen for BT-37 cells (AID 1347094); note: potency is the fitted concentration of half-maximal effect
Method in brief: as §2

[10] = qHTS of pediatric cancer cell lines to identify multiple opportunities for drug repurposing: Primary screen for Saos-2 cells (AID 1347097); note: nearly all actives have a fitted effect of over 40% in size; note: potency is the fitted concentration of half-maximal effect
Method in brief: as §2

Measured: Potency

CC1=C(CC(=O)O)c2cc(F)ccc2C1=Cc1ccc(S(C)=O)cc1 (centres undefined)
inactive: [2] | [5]
active: [1] 3.72 µM | [3] 1.48 µM | [4] 18.7 µM | [6] 19.2 µM

C[C@H](c1ccc(F)cc1CCCC(=O)O)N(c1cc(F)ccc1F)S(=O)(=O)c1ccc(Cl)cc1
inactive: [7] | [4] | [5]
active: [8] 3.72 µM | [6] 19.2 µM

CCCCCOC(=O)Nc1nc(=O)n([C@@H]2O[C@H](C)[C@@H](O)C2O)cc1F (some centres undefined)
inactive: [7] | [9] | [4] | [5] | [6]

O=C1NC(=O)C(c2cnc3ccccn23)=C1c1cn2c3c(cccc13)CN(C(=O)N1CCOCC1)CC2
active: [1] 0.0235 µM | [2] 0.0235 µM | [8] 0.0235 µM | [9] 19.3 µM | [4] 0.0166 µM

Nc1ncnc2c1ncn2[C@@H]1O[C@H](CO)[C@@H](O)[C@@H]1O
active: [1] 4.69 µM | [2] 2.35 µM | [3] 0.935 µM | [8] 0.833 µM | [9] 5.44 µM | [4] 3.32 µM | [5] 14.8 µM | [10] 2.96 µM | [6] 15.2 µM

COc1cc2c(cc1Cc1cccc(Cl)c1F)c(=O)c(C(=O)O)cn2[C@H](CO)C(C)C
active: [9] 13.7 µM
inactive: [7] | [6]

Cc1[nH]c(C=C2C(=O)Nc3ccc(S(=O)(=O)N(C)c4cccc(Cl)c4)cc32)c(C)c1C(=O)N1CCN(C)CC1
active: [1] 23.5 µM | [2] 2.09 µM | [3] 23.5 µM | [8] 11.8 µM | [9] 24.3 µM | [6] 30.4 µM

C=CCc1cccc(C=NNC(=O)CN2CCN(Cc3ccccc3)CC2)c1O
active: [1] 18.7 µM | [2] 6.62 µM | [8] 11.8 µM | [10] 5.9 µM | [6] 9.61 µM
inactive: [5]

O=[N+]([O-])c1ccc(Nc2ccccc2-c2ccccc2)c2nonc12
active: [8] 29.6 µM | [4] 23.5 µM
inactive: [7] | [5] | [6]

COc1cc2nccc(Oc3ccc(NC(=O)Nc4cc(C)on4)c(Cl)c3)c2cc1OC
active: [1] 5.9 µM | [4] 13.2 µM | [5] 18.7 µM | [6] 19.2 µM

O=S(=O)(NCCNCC=Cc1ccc(Br)cc1)c1cccc2cnccc12
active: [2] 11.8 µM | [3] 11.8 µM | [4] 16.6 µM | [10] 16.6 µM | [6] 19.2 µM

Fc1ccc(CNc2ncnc3ccc(F)cc23)cc1
inactive: [2] | [5]
active: [3] 9.35 µM | [8] 16.6 µM

NC1(C(=O)N[C@@H](CCO)c2ccc(Cl)cc2)CCN(c2ncnc3[nH]ccc23)CC1
active: [1] 14.8 µM | [8] 0.372 µM | [4] 5.26 µM | [10] 5.9 µM | [6] 30.4 µM

COc1cc2nc(-c3cc(F)ccc3O)nc(N[C@@H]3CNC[C@@H]3C(C)(C)O)c2cc1OC
active: [2] 23.5 µM | [3] 7.43 µM | [9] 27.3 µM | [10] 9.35 µM | [6] 30.4 µM

O=c1[nH]nc(OCCCc2ccc(Cl)cc2)c(NCc2cccnc2)c1Br
active: [3] 9.35 µM | [9] 21.7 µM | [5] 23.5 µM | [10] 26.4 µM
inactive: [6]

Cn1c(=O)c(Oc2ccc(F)cc2F)cc2cnc(NC3CCOCC3)nc21
inactive: [2] | [3] | [8] | [4] | [6]

CN(C)N=Nc1nc[nH]c1C(N)=O
inactive: [3] | [4] | [5] | [10] | [6]
active: [8] 2.64 µM

Cc1csc(-c2nnc(Nc3ccc(Oc4ncccc4-c4ccnc(N)n4)cc3)c3ccccc23)c1
active: [2] 0.003 µM | [3] 14.8 µM | [8] 0.0037 µM

Oc1cc(O)cc(C=Cc2ccc(O)c(O)c2)c1
active: [3] 18.7 µM | [8] 5.26 µM | [4] 4.18 µM
inactive: [1] | [5]

CC(C)Oc1cc(Nc2nc(N[C@@H](C)c3ccc(F)cn3)ncc2Cl)[nH]n1
active: [2] 16.6 µM | [3] 9.35 µM | [8] 4.69 µM | [9] 27.3 µM | [4] 3.32 µM | [5] 23.5 µM | [10] 5.26 µM | [6] 13.6 µM

COc1ccc2cc1Oc1ccc(cc1)C[C@H]1c3cc(c(OC)cc3CCN1C)Oc1c(OC)c(OC)cc3c1[C@H](C2)N(C)CC3
inactive: [5]
active: [1] 18.7 µM | [3] 23.5 µM | [8] 23.5 µM | [10] 29.6 µM

O=C(CCCN1CCN(c2ccc(F)cc2)CC1)NC1c2ccccc2CSc2ccccc21 (centres undefined)
active: [1] 14.8 µM | [3] 11.8 µM

CC(O)=C(C#N)C(=O)Nc1ccc(C(F)(F)F)cc1
inactive: [5]
active: [3] 18.7 µM | [8] 4.69 µM | [4] 4.18 µM

CO[C@@H]1C(N(C)C(=O)c2ccccc2)C[C@H]2O[C@]1(C)n1c3ccccc3c3c4c(c5c6ccccc6n2c5c31)C(=O)NC4=O (some centres undefined)
active: [2] 2.35 µM | [3] 2.96 µM | [8] 1.32 µM | [6] 6.07 µM
inactive: [9]

O=C(O)c1ccc(O)c2ncc(N3CCOCC3)cc12
active: [8] 18.7 µM | [4] 20.9 µM | [10] 23.5 µM | [6] 30.4 µM

O=C(O)CCNc1cc(N2CCc3ccccc3CC2)nc(-c2ccccn2)n1
inactive: [2]
active: [3] 18.7 µM | [8] 23.5 µM | [4] 23.5 µM

CC(C)CNc1ccnc(NCc2csc(-c3ccccc3)n2)n1
active: [8] 10.5 µM | [9] 24.3 µM

COc1ccc(-c2nc3ccc(C4=NNC(=O)CC4C)cc3[nH]2)cc1 (centres undefined)
inactive: [5]
active: [1] 21.1 µM | [8] 21.1 µM | [4] 11.9 µM | [6] 15.4 µM

CCCCC(C=O)NC(=O)C(CC(C)C)NC(=O)OCc1ccccc1 (centres undefined)
inactive: [2] | [4] | [5]

COC(=O)Nc1ccc(-c2nc(N3CCOCC3)c3cnn(C4CCN(C(=O)OC)CC4)c3n2)cc1
active: [1] 1.87 µM | [3] 0.59 µM | [9] 0.122 µM | [4] 0.0083 µM | [10] 2.96 µM | [6] 0.0192 µM

COc1cc2nccc(Oc3ccc(NC(=O)Nc4ccc(F)cc4F)c(F)c3)c2cc1OC
active: [8] 3.72 µM | [4] 2.35 µM
inactive: [5] | [6]

CCc1cccc(CC)c1NC(=O)N1Cc2[nH]nc(NC(=O)c3ccc(N4CCN(C)CC4)cc3)c2C1
active: [8] 0.833 µM | [10] 1.18 µM | [6] 6.07 µM
inactive: [9] | [4]

Cc1cnc(CNC(=O)c2c(=O)c3ccc(N4CCCN(C)CC4)nc3n3c2sc2ccccc23)cn1
active: [4] 6.45 µM
inactive: [1] | [3] | [5] | [10]

CCc1cc(-c2n[nH]c(C)c2-c2ccc3c(c2)OCCO3)c(O)cc1O
active: [2] 6.62 µM | [3] 7.43 µM | [8] 10.5 µM | [4] 4.69 µM | [5] 11.8 µM | [10] 14.8 µM | [6] 9.61 µM

CNC(=O)c1c(-c2ccc(F)cc2)oc2cc(N(CCO)S(C)(=O)=O)c(C3CC3)cc12
active: [1] 23.5 µM | [3] 23.5 µM | [10] 16.6 µM | [6] 30.4 µM

C[C@H]1[C@H](O)O[C@@H]2O[C@@]3(C)CC[C@@H]4[C@H](C)CC[C@@H]1[C@@]24OO3
active: [3] 7.43 µM | [9] 3.85 µM | [4] 3.72 µM | [10] 2.96 µM

C=CC(=O)Nc1cccc(Sc2nc(Nc3ccc(N4CCN(C)CC4)cc3)ncc2Cl)c1
active: [1] 2.35 µM | [3] 1.48 µM | [8] 2.64 µM | [4] 9.35 µM | [6] 27.1 µM

C=C1[C@H](n2cnc3c(=O)[nH]c(N)nc32)C[C@H](O)[C@H]1CO
active: [2] 0.0235 µM | [8] 0.0187 µM | [9] 21.7 µM | [4] 2.09 µM
inactive: [5] | [6]

Cc1ccc(C2=Nc3ccc(Cl)cc3OC2)cc1
active: [2] 23.5 µM | [3] 18.7 µM | [6] 2.15 µM
inactive: [5]

Cc1nc(NC(=O)N2CCC[C@@H]2C(N)=O)sc1-c1csc(C(C)(C)C)n1
active: [1] 14.8 µM | [3] 2.96 µM | [8] 0.235 µM | [4] 4.69 µM | [10] 11.8 µM | [6] 15.2 µM

Clc1ccc(C2(c3ccc(-c4cn[nH]c4)cc3)CCNCC2)cc1
inactive: [9] | [5]
active: [1] 23.5 µM | [3] 18.7 µM | [8] 6.62 µM | [4] 16.6 µM | [10] 4.18 µM | [6] 24.1 µM

CN(C(Cc1ccc(OS(=O)(=O)c2cccc3cnccc23)cc1)C(=O)N1CCN(c2ccccc2)CC1)S(=O)(=O)c1cccc2cnccc12 (centres undefined)
active: [3] 18.7 µM | [8] 0.418 µM
inactive: [9]

COc1cc(CNC(=O)CCCCC=CC(C)C)ccc1O
inactive: [2] | [8] | [9] | [4] | [5] | [10]

c1ccc(-c2oc3ncnc(NC[C@@H]4CCCO4)c3c2-c2ccccc2)cc1
inactive: [5]
active: [3] 23.5 µM | [10] 29.6 µM | [6] 24.1 µM

CC[C@H]1OC(=O)[C@H](C)[C@@H](O[C@H]2C[C@@](C)(OC)[C@@H](O)[C@H](C)O2)[C@H](C)[C@@H](O[C@@H]2O[C@H](C)C[C@H](N(C)C)[C@H]2O)[C@](C)(O)C[C@H](C)C(=NOCOCCOC)[C@H](C)[C@@H](O)[C@]1(C)O
active: [8] 16.6 µM | [6] 30.4 µM
inactive: [2] | [3] | [9] | [4] | [5] | [10]

CC1=C[C@@H]2[C@@H]([C@@H](O)C[C@@]3(C)[C@H]2C[C@@H](C)[C@]3(O)C(=O)CO)[C@@]2(C)Cc3cnn(-c4ccccc4)c3C=C12
inactive: [5]
active: [2] 20.9 µM | [3] 18.7 µM | [4] 23.5 µM | [10] 29.6 µM
